In PubChem BioAssay AID1347422 (Sanford-Burnham Center for Chemical Genomics, 2020):
In all, about 1,000 compounds were measured (“thermal shift dTm”: median about 0.19, highest 2% from about 1.7 on). For the sample, the highest values were picked, then their nearest neighbours and some compounds at random. The source made the active and inactive calls.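 The calls were made as follows: active = mean rise in melting temperature of at least 1 degC over same-plate control wells; inactive = below that, where a call was filed.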

Target: Sulfhydryl oxidase 1 (Homo sapiens) (UniProt O00391)
Sequence (O00391 whole entry, looked up): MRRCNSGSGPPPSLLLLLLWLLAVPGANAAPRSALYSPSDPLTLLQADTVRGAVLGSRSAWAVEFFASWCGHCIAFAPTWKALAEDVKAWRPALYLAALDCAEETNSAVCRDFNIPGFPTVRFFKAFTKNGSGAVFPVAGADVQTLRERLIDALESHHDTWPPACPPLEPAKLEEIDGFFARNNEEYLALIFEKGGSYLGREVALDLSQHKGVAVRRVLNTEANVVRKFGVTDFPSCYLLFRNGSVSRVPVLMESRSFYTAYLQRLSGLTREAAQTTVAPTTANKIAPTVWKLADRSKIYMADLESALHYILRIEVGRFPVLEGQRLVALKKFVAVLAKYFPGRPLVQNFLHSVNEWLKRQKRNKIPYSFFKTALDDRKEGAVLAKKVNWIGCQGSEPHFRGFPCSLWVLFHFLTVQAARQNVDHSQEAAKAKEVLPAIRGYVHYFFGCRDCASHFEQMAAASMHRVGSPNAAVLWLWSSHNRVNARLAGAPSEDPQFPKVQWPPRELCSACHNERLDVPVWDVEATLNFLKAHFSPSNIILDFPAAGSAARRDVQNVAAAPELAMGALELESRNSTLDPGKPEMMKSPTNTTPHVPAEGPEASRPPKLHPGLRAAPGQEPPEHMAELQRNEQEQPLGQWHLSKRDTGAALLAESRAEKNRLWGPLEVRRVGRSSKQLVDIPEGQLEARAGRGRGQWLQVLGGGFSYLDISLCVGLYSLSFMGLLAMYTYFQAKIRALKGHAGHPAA
Assay: QSOX1 binders by thermal stabilization, confirmation, QSOX1 inhibitor project, biophysical, protein thermal shift, single concentration (AID 1347422);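 also: dTm is compound Tm minus mean Tm of DMSO-only wells on that plate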
Conditions: recombinant hQSOX1 thermal shift, Sypro Orange, at 25 µM, stronger effect = higher value

SMILES | thermal shift dTm
COc1ccccc1C(=O)NC(=S)Nc1ccc(NC(=O)C(C)C)cc1 | 0.11 °C
COc1ccc(NC(=O)Nc2cccc(Cn3cc(Cl)cn3)c2)cc1 | 2.14 °C (active)
Cc1ccc2[nH]cc(CCNC(=O)c3ccccc3Cl)c2c1 | -0.13 °C (inactive)
O=C(NCCc1ccccc1)c1ccc(NC(=O)C2CC2)cc1 | 0.04 °C
C=CCc1c(C)nc2c(-c3ccccc3)cnn2c1NCc1cccnc1 | -0.08 °C (inactive)
CC(=O)Nc1ccc(NC(=O)c2nnn(-c3cccc(Cl)c3)c2N)cc1 | 0.55 °C
COc1ccc(C(=O)/C=C/c2cccc(OC)c2)cc1 | 2.07 °C (active)
O=C(/C=C/c1ccc(F)cc1)Nc1ccncc1 | 0.57 °C
O=C(Nc1cccc(NC(=O)c2ccco2)c1)c1cccc(F)c1 | 1.39 °C (active)
Cc1ccc(NC(=O)Nc2ccc(Br)cc2)nc1 | 0.28 °C
CCOc1ccc(C(=O)Nc2cc(C)ccn2)cc1[N+](=O)[O-] | 0.43 °C
Cc1cc(C(=O)OCC(=O)Nc2ccc(Cl)cc2)c2ccccc2n1 | -0.03 °C (inactive)
O=C(/C=C/c1ccco1)NCc1cccc(CNC(=O)/C=C/c2ccco2)c1 | 1.04 °C (active)
Cc1ccc(NC(=O)Nc2ccc(C)c(F)c2)c(C)c1 | 0.56 °C
CCOc1ccc(NC(=O)Nc2cc(C)ccc2OC)cc1 | 0.34 °C
O=C(CCCc1c[nH]c2ccccc12)NCCOc1ccc(Cl)cc1 | -0.03 °C (inactive)
CCOc1ccc(/C=C/C(=O)Nc2ccc(OC)cc2OC)cc1 | 0.02 °C
CCN(C(=O)Nc1ccc(Cl)cc1)c1nnc(-c2ccccc2)s1 | 0.16 °C
CC(=O)Nc1cccc(NC(=O)COc2ccc(F)cc2Cl)c1 | 0 °C (inactive)
O=C(Nc1ccc(Cl)cn1)c1cccc(NC(=O)c2cccs2)c1 | 0.37 °C
COc1ccc(NC(=O)c2ccc(Cl)s2)cc1OC | 0.19 °C
CCCN(CC1CC1)C(=O)c1cc(COc2ccc(OC)cc2Cl)on1 | 0.09 °C
CC(=O)Nc1ccc(C(=O)CSc2ccc3ccccc3n2)cc1 | 1.22 °C (active)
Cc1ccc(NC(=O)Nc2ccc3snnc3c2)cc1 | -0.45 °C (inactive)
NC(=O)c1cn(-c2ccccc2)nc1-c1cccc(Br)c1 | -0.72 °C (inactive)
NC(=O)c1ccc(-c2ccc3[nH]ccc3c2)nc1 | 0.79 °C
COc1ccc(C)cc1NC(=O)Nc1ccc(NC(C)=O)cc1 | 0.57 °C
Clc1cccc(-c2cn3ccccc3n2)c1 | 0.71 °C

SMILES | thermal shift dTm
Cc1sc(NC(=O)C#Cc2ccccc2)c(C(N)=O)c1C | 0.33 °C
c1cc(NCc2ccc3c(c2)OCO3)cc(-c2nc3ccccc3[nH]2)c1 | 2.39 °C (active)
Cc1ccc(S(=O)(=O)Nc2cccc(NC(=O)c3cccs3)c2)cc1 | 0.48 °C
CCCc1cc(C(=O)Nc2ccc3[nH]ncc3c2)cs1 | 2.61 °C (active)
Cc1ccc(C(=O)Nc2nc(-c3ccccc3)c(C)s2)s1 | 0.01 °C
C=C(C)COc1ccc(NC(=O)c2cccnc2)cc1 | 0.13 °C
N#Cc1cccc(NC(=O)c2cc3ccccc3o2)c1 | 0.32 °C
COc1ccc(OC)c(NC(=O)Nc2cccc(NC(C)=O)c2)c1 | 1.91 °C (active)
O=S1(=O)CC2C(C1)N(c1cccc(C(F)(F)F)c1)C(=S)N2c1ccccc1 (stereo not given) | -0.16 °C (inactive)
Cc1ncc(CNc2ccc(-c3nc4ccccc4[nH]3)cc2)cn1 | 0.14 °C
CC(C)N(Cc1nc(-c2ccc(Cl)cc2)no1)S(=O)(=O)c1ccc(F)cc1 | 0.02 °C
CC(=O)Nc1ccc(NC(=O)CCc2nc(-c3ccccc3)no2)cc1 | 0.14 °C
CCOc1ccc(NC(=O)Nc2cc(F)ccc2C)cc1 | 2.14 °C (active)
Cc1cc(Br)cc(C)c1NC(=O)/C=C/c1ccco1 | 0.52 °C
Cc1ccccc1NC(=S)NCCC(c1ccccc1)c1ccccc1 | 0.02 °C
CCOc1ccc(C(=O)Nc2cccc(-c3csc(C)n3)c2)cc1 | -0.65 °C (inactive)
Nc1cccc(/C=C/C(=O)c2ccccc2)c1 | 0.57 °C
Cc1cnc(CNCc2ccccc2OCC(O)CN(C)C2CCCCC2)cn1 (stereo not given) | 0.14 °C
Cc1ccc2ccc(C(Nc3ccccn3)c3ccc(Cl)cc3)c(O)c2n1 (stereo not given) | 0.57 °C
O=C(Nc1ccc(Cl)cc1)Nc1ccc(S(=O)(=O)Nc2ncccn2)cc1 | 1.03 °C (active)
O=S(=O)(c1cccs1)N1CCC(CO)(Cc2ccc(Cl)cc2)CC1 | 0.18 °C
O=C(C#Cc1ccccc1)Nc1ccc2c(c1)OCCO2 | 0.24 °C
Cc1ccc2sc(-c3ccc(NC(=O)CCc4ccccc4)cc3)nc2c1 | 0.4 °C
O=C(CN(c1ccccc1F)S(=O)(=O)c1ccccc1)Nc1ccc(F)cc1F | -0.03 °C (inactive)
CCOc1ccc(NC(=S)N2CCC(C(N)=O)CC2)cc1 | -0.13 °C (inactive)
Cc1ccc(-n2[nH]c(CSc3nnnn3-c3ccccc3)cc2=O)cc1 | 0.43 °C
O=C(Nc1cccc(-c2noc(CCc3ccccc3)n2)c1)c1cccs1 | 0.1 °C
